Only some compounds are listed: those with a hit (about 2.5% of all), similar ones and a draw of the others.
STAT3 SMM: STAT3 binders, primary screen, biochemical, small molecule microarray, single point, set 2 | Signal transducer and activator of transcription 3 (Homo sapiens), P40763 | His-STAT3 binding, anti-His fluorescence | calls only | 0.2% of 17,000 active | AID 624138, 2012;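 active means compounds whose four printed spots each show fluorescence over background unusually high for their array block, chance value under 7%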
Myc binder: binders of human c-Myc, primary screen, biochemical, small molecule microarray, anti-His fluorescence; Myc proto-oncogene protein (Homo sapiens), P01106; His-c-Myc binding; calls only; 1.5% of 17,000 active; AID 624141, 2012;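 active means spot fluorescence over background with P-value below 7% in all four replicate spots, showing protein binding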;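 further: score is binary with 100 for all four spots passing and 0 otherwise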
NFkB SMM: binders of NF-kB p50 subunit, primary screen, biochemical, small molecule microarray, anti-His fluorescence; Nuclear factor NF-kappa-B p105 subunit (Homo sapiens), P19838; anti-His fluorescence binding; calls only; 1.3% of 17,000 active; AID 624139, 2012;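 active means spot fluorescence over background significantly raised, with a chance value under 7% in all four replicate spots of the compound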;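 further: probe protein is his-tagged human p50 processed subunit at 1 µg/ml; raw spot fluorescence signals with no normalization applied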
Target sequence (P19838 1-433 limits assumed): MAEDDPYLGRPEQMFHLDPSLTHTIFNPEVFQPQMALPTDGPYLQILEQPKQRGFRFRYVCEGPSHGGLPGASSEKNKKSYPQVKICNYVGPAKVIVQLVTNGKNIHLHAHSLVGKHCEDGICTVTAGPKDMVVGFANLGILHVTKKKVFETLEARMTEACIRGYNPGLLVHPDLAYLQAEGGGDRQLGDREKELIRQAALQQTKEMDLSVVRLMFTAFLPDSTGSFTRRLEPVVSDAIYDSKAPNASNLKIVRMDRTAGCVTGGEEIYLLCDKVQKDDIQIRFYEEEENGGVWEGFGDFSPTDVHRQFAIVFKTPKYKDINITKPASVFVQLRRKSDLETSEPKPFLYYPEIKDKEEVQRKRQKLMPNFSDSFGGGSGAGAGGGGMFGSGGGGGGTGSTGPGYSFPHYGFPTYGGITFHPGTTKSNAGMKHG
mut p53 SMM: binders of human mutant p53, primary screen, biochemical, small molecule microarray, anti-GST fluorescence; mutant tumor protein p53 (GST-tagged), Homo sapiens; small molecule microarray binding; calls only; 0.4% of 17,000 active; AID 624136, 2012;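 active means compounds whose four printed spots each glow above background more than chance allows, each with a p-value under 7%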
An asterisk follows results filed as active.

`CC1CC[C@@]2(OC1)O[C@H]1CC3C4CC=C5C[C@@H](O[C@@H]6O[C@H](CO)[C@@H](O)[C@H](O)[C@H]6O)CC[C@]5(C)C4CC[C@]3(C)[C@@]1(O)[C@@H]2C` (some centres not stated) gave STAT3 SMM inactive, Myc binder inactive, NFkB SMM active and mut p53 SMM inactive.
`COCCOC(=O)N1C(=O)[C@@]2(c3cc(C#CC4(O)CCCCCC4)ccc31)[C@H](C(=O)NC[C@H](O)c1ccccc1)[C@H]1C(=O)O[C@H](c3ccccc3)[C@H](c3ccccc3)N1[C@@H]2c1ccccc1OCCO` gave STAT3 SMM inactive, Myc binder inactive, NFkB SMM inactive and mut p53 SMM inactive.
C[C@@H]1CN([C@H](C)CO)C(=O)c2cc(NC(=O)Nc3ccc4c(c3)OCO4)ccc2O[C@H]1CN(C)CC1CCCCC1 was read as STAT3 SMM inactive, Myc binder inactive, NFkB SMM inactive and mut p53 SMM inactive.
For CCN(CC)S(=O)(=O)c1ccc(OC)c(NC(=O)c2cccnc2)c1 the results were STAT3 SMM inactive, Myc binder inactive, NFkB SMM inactive and mut p53 SMM inactive.
`CCOC(=O)CSc1nc2c(c(=O)n1-c1ccccc1OC)C1(CCCC1)Cc1ccccc1-2` gave STAT3 SMM inactive, Myc binder inactive, NFkB SMM inactive and mut p53 SMM inactive.
COC(=O)C(CC#Cc1ccc2c(c1)[C@]1(C(=O)N2)[C@H](C(=O)N2CCCCCCC2)[C@H]2C(=O)O[C@H](c3ccccc3)[C@H](c3ccccc3)N2[C@@H]1c1ccccc1OCCO)C(=O)OC was read as STAT3 SMM inactive, Myc binder inactive, NFkB SMM active and mut p53 SMM inactive.
C[C@@H]1CCCCO[C@@H](CN(C)S(C)(=O)=O)[C@@H](C)CN([C@@H](C)CO)C(=O)c2cc(NS(=O)(=O)c3ccccc3)ccc2O1 was read as STAT3 SMM inactive, Myc binder inactive, NFkB SMM inactive and mut p53 SMM inactive.
`CCOc1ccc(C(=O)c2oc3ccccc3c2NC(=O)c2cc(OC)c(OC)c(OC)c2)cc1` gave STAT3 SMM inactive, Myc binder inactive, NFkB SMM inactive and mut p53 SMM inactive.
COC(=O)c1ccc(C(=O)OC)c(NS(=O)(=O)c2ccc3c(c2)OCCO3)c1 was read as STAT3 SMM inactive, Myc binder inactive, NFkB SMM inactive and mut p53 SMM inactive.
Screening C=CCNC(=O)[C@H]1[C@@H]2C(=O)O[C@@H](c3ccccc3)[C@@H](c3ccccc3)N2[C@@H](c2ccc(O)cc2)[C@]12C(=O)Nc1ccc(C#CC3(O)CCCCCC3)cc12 returned STAT3 SMM inactive, Myc binder inactive, NFkB SMM inactive and mut p53 SMM inactive.
`CSCC(NS(=O)(=O)c1ccc(Br)cc1)C(=O)O` (configuration not stated) gave STAT3 SMM inactive, Myc binder active, NFkB SMM active and mut p53 SMM inactive.
C[C@@H]1CN([C@@H](C)CO)C(=O)c2cccc(NC(=O)Nc3cccc4ccccc34)c2O[C@H]1CN(C)C(=O)Nc1ccc(C(F)(F)F)cc1 was read as STAT3 SMM inactive, Myc binder inactive, NFkB SMM active and mut p53 SMM inactive.
For Cc1ccc2cc(S(=O)(=O)NCCC(=O)O)ccc2c1 the results were STAT3 SMM inactive, Myc binder active, NFkB SMM inactive and mut p53 SMM inactive.
Screening CC12C=CC(=O)C=C1CCC1C2=CCC2(C)C1CC[C@@H]2C(=O)CN1CCN(c2cc(N3CCCC3)nc(N3CCCC3)n2)CC1 (some centres not stated) returned STAT3 SMM inactive, Myc binder active, NFkB SMM inactive and mut p53 SMM inactive.
Screening C=C1C(=O)O[C@@H]2/C=C(/CO[C@@H]3O[C@H](CO)[C@@H](O)[C@H](O)[C@H]3O)CC/C=C(/C=O)C[C@H](O)[C@@H]12 returned STAT3 SMM inactive, Myc binder inactive, NFkB SMM inactive and mut p53 SMM inactive.
Screening C[C@@H]1CN([C@@H](C)CO)C(=O)c2cc(NC(=O)Nc3ccc(C(F)(F)F)cc3)ccc2O[C@@H](C)CCCCO[C@H]1CN(C)Cc1ccc(C(F)(F)F)cc1 returned STAT3 SMM inactive, Myc binder inactive, NFkB SMM active and mut p53 SMM inactive.
`Cc1cc(S(=O)(=O)NC2CCCCC2)ccc1OCC(=O)O` gave STAT3 SMM inactive, Myc binder active, NFkB SMM inactive and mut p53 SMM inactive.
`COc1ccc(Nc2nc(NC(C)(C)C)nc(OC)n2)c(OC)c1` gave STAT3 SMM inactive, Myc binder inactive, NFkB SMM inactive and mut p53 SMM inactive.
C[C@H](CO)N1C[C@H](C)[C@H](CN(C)C(=O)Nc2ccccc2)Oc2ncc(-c3cccc(C(F)(F)F)c3)cc2C1=O was read as STAT3 SMM inactive, Myc binder active, NFkB SMM active and mut p53 SMM inactive.
CC(=O)Nc1ccc(C(=O)Nc2ccccc2[N+](=O)[O-])cc1 was read as STAT3 SMM inactive, Myc binder inactive, NFkB SMM inactive and mut p53 SMM inactive.
`C[C@H](CO)N1C[C@H](C)[C@H](CN(C)C(=O)CCC(F)(F)F)OCCCC[C@H](C)Oc2ccc(NC(=O)CCC(F)(F)F)cc2C1=O` gave STAT3 SMM inactive, Myc binder active, NFkB SMM active and mut p53 SMM inactive.
`C[C@@H]1CN([C@@H](C)CO)C(=O)c2cc(NC(=O)Nc3ccc(F)cc3)ccc2O[C@@H](C)CCCCO[C@H]1CN(C)C(=O)Cc1ccccc1` gave STAT3 SMM inactive, Myc binder active, NFkB SMM active and mut p53 SMM inactive.
C[C@@H]1O[C@@H](O[C@H]2[C@H](O[C@H]3[C@H](O)[C@@H](C(=O)O)O[C@@H](O[C@H]4CC[C@@]5(C)C(CC[C@]6(C)C5CC[C@]57OC[C@@]8(CCC(C)(C)CC85)[C@H](O)C[C@]76C)C4(C)C)[C@@H]3O[C@@H]3O[C@H](CO)[C@@H](O[C@@H]4OC[C@@H](O)[C@H](O)[C@H]4O)[C@H](O)[C@H]3O)O[C@H](CO)[C@H](O)[C@@H]2O)[C@H](O)[C@H](O)[C@H]1O (some centres not stated) was read as STAT3 SMM inactive, Myc binder active, NFkB SMM active and mut p53 SMM inactive.
C/C=C/CC(C)C(O)C1C(=O)NC(CC)C(=O)N(C)CC(=O)N(C)C(CC(C)C)C(=O)NC(C(C)C)C(=O)N(C)C(CC(C)C)C(=O)NC(C)C(=O)NC(C)C(=O)N(C)C(CC(C)C)C(=O)N(C)C(CC(C)C)C(=O)N(C)C(C(C)C)C(=O)N1C (configuration not stated) was read as STAT3 SMM inactive, NFkB SMM active and mut p53 SMM inactive.
Screening Cc1cc(C)nc(Nc2n[nH]c(CSc3nc4ccccc4s3)n2)n1 returned STAT3 SMM inactive, Myc binder inactive, NFkB SMM inactive and mut p53 SMM inactive.

From PubChem
